According to PubChem BioAssay (NCI):
About 83,000 compounds went through this panel and 20% of them were active in at least one assay; those are over-represented in the sample as a whole.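 Step 1: grow cells in 96-well plates. Step 2: add test compound at a single concentration. Step 3: incubate 48 h. Step 4: record percent growth.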 Activity calls are given as the source filed them. Rule for the calls: active = growth percent below 10; inactive = the rest.

These compounds were tested on BT-549 breast (assay: NCI-60 one-dose screen, 48 h (100 = growth as untreated, 0 = no growth, -100 = all killed)). Settings: 10 µM unless noted.
In the case of O=c1c2cc(Br)cc(Br)c2nc(-c2ccc(Cl)cc2)n1/N=C\c1ccccc1F, the growth is reported as 88.3% (inactive).
For O=C(O)CSc1ccc(NCc2oc(CO)cc(=O)c2O)cc1, the growth was 92.8% (inactive).
For O=C(c1ccccc1)C1OC1C(=O)c1ccccc1 (stereo unspecified), the growth was 92.1% (inactive).
CS(=O)(=O)c1ccc(C(=O)Nc2ccc(Cl)c(-c3ccccn3)c2)c(Cl)c1 was tested, and the growth was 11.8% (inactive).
In the case of COc1ccccc1/C=N\Nc1ccc([N+](=O)[O-])cn1, the growth is reported as 101% (inactive).
For CCN1C(=O)N(CC)C2C1N=C(SC)N2/N=C/C=C/c1ccccc1OC (stereo unspecified), the growth was 12.8% (inactive).
For O=C(c1ccccc1)C(CCc1ccccn1)CCc1ccccn1, the growth was 106% (inactive).
In the case of C=C[C@H]1CCC/C=C/[C@@H]2C[C@H](O)C[C@H]2[C@H](O)/C=C/C(=O)O1, the growth is reported as 0.705% (active).
For CCN1C(=O)N(CC)C2C1NC(=O)N2/N=C/C=C/c1ccccc1 (stereo unspecified), the growth was 52.1% (inactive).
O=[N+]([O-])c1ccc(N/N=C/c2ccccc2O)nc1 was tested, and the growth was 47.8% (inactive).
In the case of C#CCNc1nc(NCCNC(=O)CCl)nc(N(C)CCCCc2ccccc2)n1, the growth is reported as 76.3% (inactive).
In the case of O=S1(=O)NCCCN1CCNc1nccc(-c2c(-c3cccc(O)c3)nc3sccn23)n1, the growth is reported as 86% (inactive).
With OC(CCCCCCCCC(O)CN1CCc2ccccc2C1)CN1CCc2ccccc2C1 (stereo unspecified) the growth was 101% (inactive).
With CCCCCCCCCCCCNC(=O)N[C@H](C(=O)N[C@H]1/C=C/CCNC(=O)/C=C/[C@H](C)NC1=O)C(C)C the growth was -87.2% (active).
For COc1ccccc1-[n+]1cc(-c2ccc(-c3ccccc3)cc2)n2c1CCCCC2, the growth was -1.37% (active).
O=C(CCl)N1c2ccccc2Oc2ccc3ccccc3c21 was tested, and the growth was -67.3% (active).
For C=C(c1ccc(C(=O)NCCCn2ccnc2)cc1)c1cc2c(cc1C)C(C)(C)CCC2(C)C, the growth was 39.7% (inactive).
COc1cc(CN2CCC(N3CCCC3=O)c3ccccc32)cc(OC)c1OC (stereo unspecified) was tested, and the growth was 124% (inactive).
In the case of CC(=O)Nc1ccc(/C=N/N2CCCCCC2)cc1, the growth is reported as 91.5% (inactive).
CCCCc1nc(Cl)c(C2CC(c3ccc(S(N)(=O)=O)cc3)=NN2c2cc(Cl)cc(Cl)c2)[nH]1 (stereo unspecified) was tested, and the growth was 60.3% (inactive).
With O=C1NN(C(=O)c2ccccc2)C(c2ccc(Cl)c(Cl)c2)=C/C1=C\c1ccccc1[N+](=O)[O-] the growth was -7.17% [6.75 µM] (active).
In the case of O=C(NNC(=O)c1cccc(Cl)c1)c1ccccc1, the growth is reported as 111% (inactive).
Cc1c(C(N)=O)sc2ncn(CC(=O)NN=C3CCCCC3)c(=O)c12 was tested, and the growth was 99.4% (inactive).
For Clc1cc(Cl)cc(-c2cnc3nonc3n2)c1, the growth was 95.6% (inactive).
In the case of COc1cccc(C2C(C#N)=C(N)Oc3cc4c(cc32)OCO4)c1 (stereo unspecified), the growth is reported as 24% (inactive).
C=CCOC(=O)C1=C(C)NC2=C(C(=O)CCC2)C1c1ccc(F)cc1 (stereo unspecified) was tested, and the growth was 99.4% (inactive).
For COc1cc(CN(c2ccc(C)cc2)C2OC(=O)c3ccccc32)cc(OC)c1OC (stereo unspecified), the growth was 20.8% (inactive).
For CN1C(=O)C(C(=O)/C=C/c2ccccc2C(=O)O)C(=O)N(C)C1=O, the growth was 90.4% (inactive).
With CC1(C)OC2OC3C(CN)OC(c4ccccc4)OC3C2O1 (stereo unspecified) the growth was 103% (inactive).
For O=S(=O)(Cc1ccc(Cl)cc1Cl)c1ccc(Cl)cc1, the growth was 62.7% (inactive).
COC(=O)OC1C(O[C@H]2C[C@H]3[C@@H]4CC=C5C[C@@H](O)CC[C@]5(C)[C@H]4CC[C@]3(C)[C@H]2[C@H](C)C(=O)CCC(C)C)OCC(O)C1OC1OCC(O)C(O)C1OC(=O)c1ccc(OC)cc1 (stereo partly specified) was tested, and the growth was 6.19% (active).
In the case of CC(C)c1ccc2c(c1)CCC1C2CCCC1(C)NCc1ccccc1 (stereo unspecified), the growth is reported as 106% (inactive).
With CC(=O)C1CCC2C3CC(C)=C4CC(O)CCC4(C)C3CCC12C (stereo unspecified) the growth was 100% (inactive).
With CC(CN1CCN(CC(C)Nc2ccnc3cc(Cl)ccc23)CC1)Nc1ccnc2cc(Cl)ccc12 (stereo unspecified) the growth was 10.8% (inactive).
In the case of C=CCOC(=O)C1=C(C)NC2=C(C(=O)CC(C)(C)C2)C1c1ccc(OC)cc1 (stereo unspecified), the growth is reported as 94.1% (inactive).
In the case of CCCCCCCC/C=C/CCCCCCCC1=NC(C)(C)CN1c1ccccc1, the growth is reported as 105% (inactive).
COc1ccc2c(c1)N(Cc1ccc(Cl)cc1)CCC2N1CCCC1=O (stereo unspecified) was tested, and the growth was 16.1% (inactive).

The compounds below were run on MDA-MB-435 melanoma in the same assay as above. Settings: 10 µM unless noted.
For O=c1c2cc(Br)cc(Br)c2nc(-c2ccc(Cl)cc2)n1/N=C\c1ccccc1F, the growth was 81.2% (inactive).
With O=C(O)CSc1ccc(NCc2oc(CO)cc(=O)c2O)cc1 the growth was 116% (inactive).
In the case of O=C(c1ccccc1)C1OC1C(=O)c1ccccc1 (stereo unspecified), the growth is reported as 1.06% (active).
With CS(=O)(=O)c1ccc(C(=O)Nc2ccc(Cl)c(-c3ccccn3)c2)c(Cl)c1 the growth was 14.1% (inactive).
COc1ccccc1/C=N\Nc1ccc([N+](=O)[O-])cn1 was tested, and the growth was 104% (inactive).
CCN1C(=O)N(CC)C2C1N=C(SC)N2/N=C/C=C/c1ccccc1OC (stereo unspecified) was tested, and the growth was 2.95% (active).
With O=C(c1ccccc1)C(CCc1ccccn1)CCc1ccccn1 the growth was 108% (inactive).
C=C[C@H]1CCC/C=C/[C@@H]2C[C@H](O)C[C@H]2[C@H](O)/C=C/C(=O)O1 was tested, and the growth was 15% (inactive).
CCN1C(=O)N(CC)C2C1NC(=O)N2/N=C/C=C/c1ccccc1 (stereo unspecified) was tested, and the growth was -2.78% (active).
O=[N+]([O-])c1ccc(N/N=C/c2ccccc2O)nc1 was tested, and the growth was 46.8% (inactive).
In the case of C#CCNc1nc(NCCNC(=O)CCl)nc(N(C)CCCCc2ccccc2)n1, the growth is reported as 98.7% (inactive).
O=S1(=O)NCCCN1CCNc1nccc(-c2c(-c3cccc(O)c3)nc3sccn23)n1 was tested, and the growth was 24.6% (inactive).
For OC(CCCCCCCCC(O)CN1CCc2ccccc2C1)CN1CCc2ccccc2C1 (stereo unspecified), the growth was 99.8% (inactive).
For CCCCCCCCCCCCNC(=O)N[C@H](C(=O)N[C@H]1/C=C/CCNC(=O)/C=C/[C@H](C)NC1=O)C(C)C, the growth was -40.1% (active).
With COc1ccccc1-[n+]1cc(-c2ccc(-c3ccccc3)cc2)n2c1CCCCC2 the growth was 6.5% (active).
O=C(CCl)N1c2ccccc2Oc2ccc3ccccc3c21 was tested, and the growth was -22.4% (active).
For C=C(c1ccc(C(=O)NCCCn2ccnc2)cc1)c1cc2c(cc1C)C(C)(C)CCC2(C)C, the growth was -27% (active).
COc1cc(CN2CCC(N3CCCC3=O)c3ccccc32)cc(OC)c1OC (stereo unspecified) was tested, and the growth was 90.4% (inactive).
CC(=O)Nc1ccc(/C=N/N2CCCCCC2)cc1 was tested, and the growth was 95.6% (inactive).
In the case of CCCCc1nc(Cl)c(C2CC(c3ccc(S(N)(=O)=O)cc3)=NN2c2cc(Cl)cc(Cl)c2)[nH]1 (stereo unspecified), the growth is reported as 35.7% (inactive).
O=C1NN(C(=O)c2ccccc2)C(c2ccc(Cl)c(Cl)c2)=C/C1=C\c1ccccc1[N+](=O)[O-] was tested, and the growth was 58.5% [6.75 µM] (inactive).
With O=C(NNC(=O)c1cccc(Cl)c1)c1ccccc1 the growth was 103% (inactive).
Cc1c(C(N)=O)sc2ncn(CC(=O)NN=C3CCCCC3)c(=O)c12 was tested, and the growth was 99% (inactive).
Clc1cc(Cl)cc(-c2cnc3nonc3n2)c1 was tested, and the growth was 103% (inactive).
CCOC(=O)Cn1c(-c2nonc2NC(=O)c2ccccc2F)nc2ccccc21 was tested, and the growth was 49.3% (inactive).
In the case of COc1ccc(C(=O)O)cc1.[Ag], the growth is reported as 95.3% (inactive).
In the case of COc1cccc(C2C(C#N)=C(N)Oc3cc4c(cc32)OCO4)c1 (stereo unspecified), the growth is reported as -12.3% (active).
For C=CCOC(=O)C1=C(C)NC2=C(C(=O)CCC2)C1c1ccc(F)cc1 (stereo unspecified), the growth was 101% (inactive).
COc1cc(CN(c2ccc(C)cc2)C2OC(=O)c3ccccc32)cc(OC)c1OC (stereo unspecified) was tested, and the growth was -17.8% (active).
In the case of CN1C(=O)C(C(=O)/C=C/c2ccccc2C(=O)O)C(=O)N(C)C1=O, the growth is reported as 101% (inactive).
With CC1(C)OC2OC3C(CN)OC(c4ccccc4)OC3C2O1 (stereo unspecified) the growth was 110% (inactive).
For O=S(=O)(Cc1ccc(Cl)cc1Cl)c1ccc(Cl)cc1, the growth was -33.1% (active).
COC(=O)OC1C(O[C@H]2C[C@H]3[C@@H]4CC=C5C[C@@H](O)CC[C@]5(C)[C@H]4CC[C@]3(C)[C@H]2[C@H](C)C(=O)CCC(C)C)OCC(O)C1OC1OCC(O)C(O)C1OC(=O)c1ccc(OC)cc1 (stereo partly specified) was tested, and the growth was -15.3% (active).
CC(C)c1ccc2c(c1)CCC1C2CCCC1(C)NCc1ccccc1 (stereo unspecified) was tested, and the growth was 18.2% (inactive).
For CC(=O)C1CCC2C3CC(C)=C4CC(O)CCC4(C)C3CCC12C (stereo unspecified), the growth was 109% (inactive).
With CC(CN1CCN(CC(C)Nc2ccnc3cc(Cl)ccc23)CC1)Nc1ccnc2cc(Cl)ccc12 (stereo unspecified) the growth was -45.4% (active).
With C=CCOC(=O)C1=C(C)NC2=C(C(=O)CC(C)(C)C2)C1c1ccc(OC)cc1 (stereo unspecified) the growth was 105% (inactive).
In the case of CCCCCCCC/C=C/CCCCCCCC1=NC(C)(C)CN1c1ccccc1, the growth is reported as 50.3% (inactive).
For COc1ccc2c(c1)N(Cc1ccc(Cl)cc1)CCC2N1CCCC1=O (stereo unspecified), the growth was 46.2% (inactive).
